# Laboratory results published in PubChem BioAssay (NCATS).
# Inconclusive results are not listed. Where a call stands in place of a potency, no number is given. The source made the active and inactive calls. Calls follow the shape of the dose curve; as a rule, active = well fitted inhibition curve with a large enough effect; inconclusive = small, poorly fitted or top-dose-only effect; inactive = no such curve, though single readings can be large or run the other way.
# System: Zika virus NS2B-NS3 protease (linked construct)
# Test: Primary screen NINDS Rhodamine qHTS for Zika virus inhibitors (AID 1347160); also: nearly all actives have a fitted effect of over 55% in size
# Details: purified NS2B-NS3 protease, Rhodamine110 substrate fluorescence; series mostly up to 33.1 µM
# How it was run: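 Enzyme (25 nM, linked NS2B-NS3) was preincubated 15 min with compound in 10 mM Tris-HCl pH 8.0, 0.01% Tween 20. Rhodamine110 substrate (1.5 microM) was then added and fluorescence read at start and after 15 min.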
SMILES,Potency,outcome
C[C@@H]1O[C@@H](O[C@H]2[C@H](O)[C@@H](O[C@@H]3O[C@H](CO)[C@H](O)[C@H](O)[C@H]3O)[C@H](O[C@H]3CC[C@@]4(C)C(CC[C@]5(C)C4CC=C4[C@@H]6CC(C)(C)CC[C@]6(C(=O)O[C@@H]6O[C@H](CO)[C@@H](O)[C@H](O)[C@H]6O)CC[C@]45C)C3(C)C)O[C@@H]2C(=O)O)[C@H](O)[C@H](O)[C@H]1O (some centres undefined),inactive,–
CC(=O)OC(C)C(C)(O)C(=O)O[C@@H]1CC[C@]2(C)CC(=O)C(=C(C)C)C[C@H]2[C@]1(C)OC(C)=O (some centres undefined),inactive,–
CCCCOc1nc(N)c2c(n1)N(Cc1cccc(CN3CCCC3)c1)CC(=O)N2,inactive,–
COc1ccc(CCC(=O)O)c(O[C@@H]2O[C@H](CO)[C@@H](O)[C@H](O)[C@H]2O)c1,inactive,–
C[C@@H]1O[C@@H](OC(=O)Cc2ccccc2)[C@H](O)[C@H](O)[C@H]1O,inactive,–
COc1c2c(c(C)c3c1C(=O)OC3)OC1(C)CC(O)C34OC(OC)(CC(O)C3(C)C1C2)OC4(C)C (centres undefined),inactive,–
CC1=C2C(=O)C=C(CO[C@@H]3O[C@H](CO)[C@@H](O)[C@H](O)[C@H]3O)[C@@H]2[C@H]2OC(=O)[C@H](C)[C@@H]2[C@@H](O)C1,inactive,–
COC1CC(O[C@H]2CC[C@@]3(C)C(=CC[C@]4(O)C3[C@H](O)[C@@H](O)[C@]3(C)[C@@H]([C@H](C)O)CC[C@@]34O)C2)OC(C)C1OC1CC(OC)C(OC2CC(OC)C(OC3OC(C)C(OC4OC(CO)C(O)C(O)C4O)C(OC)C3O)C(C)O2)C(C)O1 (some centres undefined),inactive,–
C/C=C(\C)C(=O)OC1C2(O)CC3=C4CC(=O)OC(c5ccoc5)C4(C)CCC3C(C)(C2=O)C(C(OC(C)=O)C(=O)OC)C1(C)C (centres undefined),inactive,–
CC(=O)/C=C/[C@H]1[C@](C)(O)[C@@H](O)[C@H](O)C2C(C)(C)CCC[C@@]21C (some centres undefined),inactive,–
COc1cc(C2OCC3(O)C(c4ccc(O[C@@H]5O[C@H](CO)[C@@H](O)[C@H](O)[C@H]5O)c(OC)c4)OCC23O)ccc1O (some centres undefined),inactive,–
COc1ccc(/C=C/C(=O)O[C@@H]2[C@@H](O[C@@H]3O[C@H](CO)[C@@H](O)[C@H](O)[C@H]3O)[C@@H](O)[C@H](O[C@H]3C4C=CO[C@@H](O[C@@H]5O[C@H](CO)[C@@H](O)[C@H](O)[C@H]5O)C4[C@@]4(CO)O[C@@H]34)O[C@H]2C)cc1 (some centres undefined),inactive,–
C[C@@H]1C(=O)O[C@H](C)[C@H]1C[C@@H](O)[C@](C)(O)[C@H]1CC[C@@]2(O)C3=CC(=O)[C@@H]4C[C@@H](O)[C@@H](O)C[C@]4(C)C3CC[C@]12C (some centres undefined),inactive,–
Cc1oc2nc3c(c(NC(=O)CN4CCCC4=O)c2c1C)CCCC3,inactive,–
CC1=C2C[C@@]3(C)[C@@H](CCC[C@@H]3C)C[C@@]2(O)OC1=O,inactive,–
CC(C)(CC(=O)N1CCCC1)NCC(=O)N1C[C@@H](F)C[C@H]1C#N,inactive,–
C=CC(C)(O)CC/C=C(\C)C1CC=C(C)C(=O)O1 (centres undefined),inactive,–
COc1c2ccoc2nc2c(OC)c(O[C@@H]3O[C@@H](C)[C@H](O)[C@@H](O[C@@H]4O[C@H](CO)[C@@H](O)[C@H](O)[C@H]4O)[C@H]3OC(C)=O)ccc12,inactive,–
COc1cc(/C=C/C(=O)O[C@H]2[C@H](O)[C@@H](CO)O[C@@]2(CO)O[C@H]2O[C@H](CO)[C@@H](O)[C@H](O)[C@H]2O)cc(OC)c1O,inactive,–
CCOC(=O)c1ccc(NC2CCCCC2)c(N)c1,inactive,–

SMILES,Potency,outcome
COc1ccc(C2(O)c3ccccc3NC(=O)C2OC)cc1 (centres undefined),inactive,–
CCOc1nc2c(N)ncnc2n1CC,inactive,–
CC(O)CCc1ccc(O[C@@H]2O[C@H](CO)[C@@H](O)[C@H](O)[C@H]2O)cc1 (some centres undefined),inactive,–
CCOC(=O)C(CCc1ccccc1)NC(C)C(=O)N1Cc2ccccc2CC1C(=O)O (centres undefined),inactive,–
CC(C)=CCC[C@](C)(O[C@@H]1O[C@H](CO[C@@H]2O[C@@H](CO)[C@H](O)[C@H]2O[C@@H]2OC[C@@H](O)[C@H](O)[C@H]2O)[C@@H](O)[C@H](O)[C@H]1O)[C@H]1CC[C@]2(C)[C@@H]1[C@H](O)CC1[C@@]3(C)CC[C@H](O[C@@H]4O[C@H](CO)[C@@H](O)[C@H](O)[C@H]4O[C@@H]4O[C@H](CO)[C@@H](O)[C@H](O)[C@H]4O)C(C)(C)C3CC[C@]12C (some centres undefined),–,inactive [at 10.7 µM]
CC1=C(CO)CC(C(C)C2CCC3C4CC=C5CC(OC6OC(COC7OC(CO)C(O)C(O)C7O)C(O)C(O)C6O)CC(O)C5(C)C4CCC23C)OC1=O (centres undefined),inactive,–
COc1c2c(c(C)c3c1C(=O)OC3)OC1(C)CC(O)C34OC(O)(CCC3(C)C1C2)OC4(C)C (centres undefined),inactive,–
CC(C)C1(O)C=C2C(=O)CC3C(C)(C(=O)O)CCCC3(C)C2CC1 (centres undefined),inactive,–
CC(=O)O[C@@H]1[C@H](OC(C)=O)C[C@@]2(C)C(CC[C@@H](C)[C@]23Cc2c(O)cc4c(c2O3)CN([C@@H](CCC(=O)O)C(=O)O)C4=O)C1(C)C (some centres undefined),inactive,–
C=CC(C)(CCC=C(C)C)O[C@@H]1O[C@H](CO)[C@@H](O)[C@H](O)[C@H]1O (some centres undefined),inactive,–
COCC1OC(n2cnc3c(=O)[nH]cnc32)C(O)C1O (centres undefined),inactive,–
CC1(C(=O)O)CCCC2(C)C3CCC4CC3(CCC12)CC4C(=O)O (centres undefined),inactive,–
C[C@H]1[C@@H](O)[C@H](O)C2[C@]3(C)C([C@@H](O)[C@H]4OC(=O)[C@@H]1[C@@]24C)[C@](C)(O)C=C[C@H]3O[C@@H]1O[C@H](CO)[C@@H](O)[C@H](O)[C@H]1O (some centres undefined),inactive,–
Cc1ccc(Nc2nnc(-c3ccc([N+](=O)[O-])cc3)o2)cc1Cl,inactive,–
C=C[C@H]1[C@H](O[C@@H]2O[C@H](CO)[C@@H](O)[C@H](OC(=O)/C=C/c3ccc(O)c(OC)c3)[C@H]2O)OC=C2C(=O)OCC[C@]21O,inactive,–
CC(C)=C1C[C@@]2(C)C(=CC1=O)CC[C@@H](O)[C@@H]2C,inactive,–
C[C@@H]1CC[C@]2(C(=O)O[C@@H]3O[C@H](CO[C@@H]4O[C@H](CO)[C@@H](O[C@@H]5O[C@@H](C)[C@H](O)[C@@H](O)[C@H]5O)[C@H](O)[C@H]4O)[C@@H](O)[C@H](O)[C@H]3O)CC[C@]3(C)C(=CCC4[C@@]5(C)C[C@@H](O)[C@H](O)[C@@](C)(CO)C5CC[C@]43C)C2[C@H]1C (some centres undefined),inactive,–
CC(=O)N[C@H]1[C@H](O[C@H]2CC[C@]3(C)C4CC=C5[C@@H]6CC(C)(C)CC[C@]6(C(=O)O)[C@H](O)C[C@@]5(C)[C@]4(C)CC[C@H]3C2(C)C)O[C@H](CO)[C@@H](O)[C@@H]1O (some centres undefined),inactive,–
C/C=C(\C)C(=O)OC[C@H]1O[C@@H](O[C@H]2[C@@H](O[C@H]3O[C@H](CO)[C@@H](O)[C@H](O)[C@H]3O[C@@H]3O[C@H](CO)[C@@H](O)[C@H](O)[C@H]3O)O[C@H](COC(=O)/C(C)=C/C)[C@@H](O)[C@@H]2O)[C@H](O)[C@@H](O)[C@@H]1O,inactive,–
